# From ChEMBL document CHEMBL3988442, “University of Dundee, Small-Polar-MMV Screening Library” (2021)
# Biological target: T1, Methionyl-tRNA synthetase, putative (Leishmania donovani (strain BPK282A1)) (UniProt E9BF75)
# T1 sequence (whole entry): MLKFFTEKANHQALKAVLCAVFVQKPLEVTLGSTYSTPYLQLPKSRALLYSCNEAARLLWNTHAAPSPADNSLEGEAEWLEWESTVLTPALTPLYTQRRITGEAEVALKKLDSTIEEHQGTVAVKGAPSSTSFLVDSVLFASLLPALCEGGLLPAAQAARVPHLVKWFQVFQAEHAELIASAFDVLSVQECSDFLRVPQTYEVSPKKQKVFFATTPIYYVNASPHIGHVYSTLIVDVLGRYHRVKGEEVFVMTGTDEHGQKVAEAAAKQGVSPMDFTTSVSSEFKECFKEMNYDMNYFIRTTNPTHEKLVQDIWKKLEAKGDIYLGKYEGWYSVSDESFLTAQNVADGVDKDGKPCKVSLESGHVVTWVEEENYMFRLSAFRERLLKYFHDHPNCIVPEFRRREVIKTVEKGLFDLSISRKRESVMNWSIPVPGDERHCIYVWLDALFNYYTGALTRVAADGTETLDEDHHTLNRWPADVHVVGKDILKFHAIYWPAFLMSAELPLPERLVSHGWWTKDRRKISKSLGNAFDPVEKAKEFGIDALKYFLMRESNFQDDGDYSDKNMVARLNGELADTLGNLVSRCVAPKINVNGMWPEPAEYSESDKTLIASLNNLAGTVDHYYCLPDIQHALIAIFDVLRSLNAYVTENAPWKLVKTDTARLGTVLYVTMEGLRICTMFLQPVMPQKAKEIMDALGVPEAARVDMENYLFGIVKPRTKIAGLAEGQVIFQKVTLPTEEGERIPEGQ
# Experiment: Leishmania donovani Methionine tRNA synthetase (LdMetRS):v7. Dose response assay
# Type: functional
# Parameters: conc 80 nM, time 150 minutes
smiles,measurement,setting,value
Cc1nc(N2CCC(NS(C)(=O)=O)CC2)c2c(-c3cccs3)csc2n1,PXC50,MAX_EFFECT 36.61616162,< 4
same,PXC50,MAX_EFFECT 37.24489796,< 4
CC1CCN(c2nc3c(c(C(F)(F)F)n2)CCCCC3)CC1,PXC50,MAX_EFFECT 8.396946565,< 4
same,PXC50,MAX_EFFECT 11.83879093,< 4
O=C(C1CCC1)N1CCC(c2ncc3c(n2)CCNC3)CC1,PXC50,MAX_EFFECT 30.83900227,< 4
same,PXC50,MAX_EFFECT 33.27102804,< 4
COc1ccc(C(=O)[C@H]2C[C@@H]2CN(Cc2ccccn2)Cc2ccccn2)cc1,PXC50,MAX_EFFECT 11.1627907,< 4
same,PXC50,MAX_EFFECT 16.55011655,< 4
Cc1nc(NCC(C)(C)O)c2c3c(sc2n1)CCCC3,PXC50,MAX_EFFECT 11.84210526,< 4
same,PXC50,MAX_EFFECT 12.5,< 4
Cc1nc(N[C@@H](Cc2ccccc2)C(=O)O)c2c3c(sc2n1)CCCC3,PXC50,MAX_EFFECT 23.48484848,< 4
same,PXC50,MAX_EFFECT 27.55102041,< 4
Cc1nc(N(C)CCC(=O)O)c2cc(-c3ccccc3)sc2n1,PXC50,MAX_EFFECT 10.96256684,< 4
same,PXC50,MAX_EFFECT 15.76086957,< 4
CCNc1nc(CN2CCCCC2)nc2scc(-c3ccccc3)c12,PXC50,MAX_EFFECT 17.42424242,< 4
same,PXC50,MAX_EFFECT 18.36734694,< 4
Cc1nc(N2CCNC(=O)CC2C)c2c(-c3ccccc3)csc2n1 (stereo not drawn),PXC50,MAX_EFFECT 10.43256997,< 4
same,PXC50,MAX_EFFECT 12.34256927,< 4
COc1ccc(-c2cc(C(F)(F)F)nc(N3CCCCC3)n2)cc1OC,PXC50,MAX_EFFECT 2.702702703,< 4
same,PXC50,MAX_EFFECT 3.015075377,< 4
CC(C)C[C@H](N)CNc1cccnc1Oc1ccc(Cl)cc1,PXC50,MAX_EFFECT 7.660455487,< 4
same,PXC50,MAX_EFFECT 9.168443497,< 4
NCC1CC1c1ccc(Cl)cc1Cl (stereo not drawn),PXC50,"BOTTOM -0.51010351, HILLSLOPE 1.132508714, MAX_EFFECT 55.5075594, TOP 100.0",3.07
same,PXC50,MAX_EFFECT 48.09885932,< 3
CC(C)C[C@H](N)COc1ccc(Cl)cc1-c1ccno1,PXC50,MAX_EFFECT 6.832298137,< 4
same,PXC50,MAX_EFFECT 8.742004264,< 4
CCOC(=O)N1CCN(c2nc(CCN)nc3sc(C)c(C)c23)CC1,PXC50,"BOTTOM 0.0282, HILLSLOPE 1.091908383, MAX_EFFECT 72.32375979, TOP 100.0",4.33
same,PXC50,"BOTTOM 1.098813228, HILLSLOPE 1.170601195, MAX_EFFECT 79.37336815, TOP 100.0",4.4
Fc1ccc(Nc2nc(-c3ccccn3)cs2)cc1,PXC50,MAX_EFFECT 22.79069767,< 4
same,PXC50,MAX_EFFECT 23.07692308,< 4
COc1cc(C(=O)NC2CCCC2)cn2c(N3CCN(S(C)(=O)=O)CC3)ccc12,PXC50,"BOTTOM 3.193013855, HILLSLOPE 0.707285439, MAX_EFFECT 58.33333333, TOP 100.0",4.17
same,PXC50,"BOTTOM -2.394752883, HILLSLOPE 0.813527414, MAX_EFFECT 65.35087719, TOP 100.0",4.43
COCCNC(=O)c1ccc2ccc(N3CCN(S(C)(=O)=O)CC3)n2c1,PXC50,"BOTTOM 1.198316498, HILLSLOPE 2.008751015, MAX_EFFECT 51.91956124, TOP 53.93938429",4.75
same,PXC50,MAX_EFFECT 47.36842105,< 4
CCOC(=O)c1cnn(-c2nc(C)nc3sc4c(c23)CCC(C)C4)c1N (stereo not drawn),PXC50,MAX_EFFECT 8.465608466,< 4
same,PXC50,MAX_EFFECT 9.066666667,< 4
Cc1nc(N(C)CC(=O)N2CCCC2)c2c3c(sc2n1)CCCC3,PXC50,MAX_EFFECT 3.703703704,< 4
same,PXC50,MAX_EFFECT 3.733333333,< 4
Cc1sc(C)c(C(F)(F)F)c1CNCCCNc1cc(=O)c2ccccc2[nH]1,PXC50,"BOTTOM -1.155419978, HILLSLOPE 1.172834864, MAX_EFFECT 100.9302326, TOP 101.3032533",5.58
same,PXC50,"BOTTOM -1.471807315, HILLSLOPE 1.111829353, MAX_EFFECT 101.8648019, TOP 104.5162556",5.56
CCc1nc(NCCCOC)c2c3c(sc2n1)CCC3,PXC50,MAX_EFFECT 10.43256997,< 4
same,PXC50,MAX_EFFECT 14.35768262,< 4
Nc1nc(CSc2ccccn2)nc2sc3c(c12)CCCC3,PXC50,MAX_EFFECT 37.33333333,< 4
same,PXC50,MAX_EFFECT 37.56613757,< 4
Cc1sc2nc(-c3cccs3)nc(N(C)CC(=O)NC3CC3)c2c1C,PXC50,MAX_EFFECT 6.361323155,< 4
same,PXC50,MAX_EFFECT 7.808564232,< 4
O=C(c1c[nH]cn1)N1CCC(F)(F)C2(CCN(c3ncccn3)C2)C1 (stereo not drawn),PXC50,MAX_EFFECT 6.572769953,< 4
same,PXC50,MAX_EFFECT 11.2962963,< 4
OB1OCc2cc(C(F)(F)F)ncc21,PXC50,MAX_EFFECT 8.490566038,< 4
same,PXC50,MAX_EFFECT 11.87214612,< 4
Cc1sc2nc(CN3CCOCC3)nc(NC(C)(C)CCO)c2c1C,PXC50,MAX_EFFECT 4.371584699,< 4
same,PXC50,MAX_EFFECT 8.021390374,< 4
O=C(NCC1(O)CCC(F)(F)CC1)c1cc(=O)c2cc(F)ccc2o1,PXC50,MAX_EFFECT 1.754385965,< 4
same,PXC50,MAX_EFFECT 9.021113244,< 4
Cc1nc(N(C)CCC#N)c2c3c(sc2n1)CC(C)CC3 (stereo not drawn),PXC50,MAX_EFFECT 3.723404255,< 4
same,PXC50,MAX_EFFECT 5.699481865,< 4
CC1CCc2c(Cl)cc(Cl)c(O)c2N1 (stereo not drawn),PXC50,MAX_EFFECT 23.76425856,< 3
same,PXC50,MAX_EFFECT 24.40604752,< 3
OCc1ccncc1NCc1cnc(-c2ccccn2)s1,PXC50,MAX_EFFECT 2.34741784,< 4
same,PXC50,MAX_EFFECT 7.222222222,< 4
NS(=O)(=O)c1ccc(Cl)cc1Cl,PXC50,MAX_EFFECT 7.991360691,< 3
same,PXC50,MAX_EFFECT 11.97718631,< 3
O=C(O)C1CCCN1c1nc(-c2ccc(Cl)c(Cl)c2)cc(C(F)(F)F)n1 (stereo not drawn),PXC50,MAX_EFFECT 9.660574413,< 4
same,PXC50,MAX_EFFECT 10.44386423,< 4
O=C1CN(c2nc(-c3cccnc3)nc3sc4c(c23)CCCC4)CCN1,PXC50,MAX_EFFECT 24.0,< 4
same,PXC50,MAX_EFFECT 26.98412698,< 4
CCc1nc(N2CCN(c3ncccn3)CC2)c2cc(C)sc2n1,PXC50,MAX_EFFECT 13.86666667,< 4
same,PXC50,MAX_EFFECT 15.34391534,< 4
